According to PubChem BioAssay AID463190 (Sanford-Burnham Center for Chemical Genomics, 2010):
Out of some 330,000 compounds screened, about 7,300 (2.2%) were called active. This is one part of a sample in which actives are shown more often than they occur. A number with no mark means an inactive call.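 The calls were made as follows: active = inhibition of at least 40%; inactive = the rest.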

Assay: growth inhibitors of tim10-1 mutant yeast, primary screen, luminescence, uHTS (AID 463190);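 also: mutant grown at 25 °C; 0% = DMSO wells with yeast and 100% = wells holding no yeast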
Details: S. cerevisiae tim10-1 ts strain growth, BacTiter-Glo, 24 h; at 20 µM; active compounds read high

| Compound | inhibition |
| --- | --- |
| O=C(NCc1ccco1)c1cccn2c(=O)c3c4c(sc3nc12)CCCC4 | 41.6% (active) |
| CSc1ccc(CN2C(=O)NC3(CCCCCC3)C2=O)cc1 | 23.7% |
| O=C(c1ccc2nc(N3CCOCC3)sc2c1)N1CCN(c2ccc(Cl)cc2)CC1 | 49.1% (active) |
| ONC(=Nc1ccc(Cl)cc1)c1ccccc1Cl | 42.6% (active) |
| CCOCCn1c(-c2ccccc2)nc2ccccc21 | -13.4% |
| Cc1cccc(NC(=S)Nc2ccc(Cl)c(Cl)c2)c1 | 49.9% (active) |
| Cc1ccc(S/C(=N\S(=O)(=O)c2ccc(Cl)cc2)c2ccccc2)cc1 | 41.3% (active) |
| COc1ccc(Nc2nc(N)nc(CSC(=S)N3CCC(C)CC3)n2)cc1 | 46.2% (active) |
| CCC(C(=O)N1CCN(S(=O)(=O)c2sc(C(=O)O)c(C)c2C(=O)O)CC1)c1ccccc1 (stereo not drawn) | -6.62% |
| CC(C)(C)Cc1nnc(NC(=O)c2cc(-c3ccccc3)nc3ccccc23)s1 | 23.3% |
| C=C(C)Cn1c(C)cc(C)c(S(=O)(=O)c2ccccc2C)c1=O | 27.4% |
| CCCCC(O)(CCCC)C(=O)NN(C(=O)CCl)c1ccccc1 | 49.5% (active) |
| O=C(NCCc1ccccc1)Oc1ccc(Cl)cc1 | 13.9% |
| O=C1c2cccnc2C(Nc2ccc(S(=O)(=O)N3CCCCCC3)cc2)N1Cc1ccccc1 (stereo not drawn) | 34.2% |
| Brc1ccc(-c2nnc(-c3ccccc3)o2)o1 | -6.79% |
| N#Cc1ccc(CSc2ncccn2)cc1 | -2.68% |
| S=C(NCC1COc2ccccc2O1)Nc1ccc(Br)cc1 (stereo not drawn) | 7.9% |
| CCC1(CC)NC(=O)N(Cc2nc3ccccc3s2)C1=O | 9.64% |
| O=C(CSc1nnc(CN2CCCC2)n1-c1ccc(F)cc1)c1ccc2c(c1)OCO2 | 14.8% |
| O=[N+]([O-])c1ccc2oc(-c3cccc(O)c3)nc2c1 | 45.7% (active) |
| Cc1cc(C(=O)Nc2c(C)nn(Cc3ccccc3)c2C)on1 | 1.72% |

| Compound | inhibition |
| --- | --- |
| Cc1ccccc1OCC(=O)NNC(=O)c1ccc(-n2cncn2)c([N+](=O)[O-])c1 | -11% |
| C/C(N)=C(/C#N)C(=O)COC(=O)c1cc(-c2ccc(C)cc2)nc2ccccc12 | 11.4% |
| N#Cc1ccc(CSc2nnc3ccccn23)cc1 | 21.5% |
| COC(=O)c1ccccc1NC(=O)CN(Cc1ccc(Cl)cc1)S(C)(=O)=O | 10.7% |
| CC(=O)NNC(=O)c1csc(Cc2c(Cl)sc3ccc(Cl)cc23)n1 | 23.3% |
| Cc1cc2c(c(=O)n1C)C(C(C)C)C(C#N)=C(N)O2 (stereo not drawn) | -3.2% |
| COc1ccc(CNC(=O)COc2ccccc2C(=O)c2cnn(-c3ccccc3)c2)cc1OC | 4.14% |
| CCCCSc1[nH]c(=O)c(C(=O)OCC)cc1C#N | -14.3% |
| Cc1ccc(C(=O)NC2CCN(C(=O)Nc3ccccc3Cl)CC2)cc1 | -3.39% |
| O=C1COc2ccc(NC(=O)N3CCN(c4ccc(F)cc4)CC3)cc2N1 | -1.3% |
| COc1ccc(C(=O)OCC(=O)c2cc(C)n(CC3CCCO3)c2C)cc1[N+](=O)[O-] (stereo not drawn) | 44.5% (active) |
| Cc1ccc2c(c1)N(CCCC(=O)NCc1cccnc1)C(=O)CO2 | -19.6% |
| CCc1cc(C(=O)Nc2nnc(C3CC3)s2)sc1C | 14.7% |
| CC1=CC(C)(C)Nc2ccc(OC(=O)CN3C(=O)C4CCCCC4C3=O)cc21 (stereo not drawn) | 42.7% (active) |
| Cc1ccc(C(=O)NC23CC4CC(CC(C4)C2)C3)c(Cl)c1 | -11.9% |
| CCCOc1ccc(Cc2c(Cl)nc(SC)nc2NC)cc1 | 35.5% |
| NC(=O)C1CCN(C(=O)/C(=C/c2ccco2)NC(=O)c2ccccc2)CC1 | -8.85% |
| NC(=O)c1ccc(Nc2ccc3nonc3c2[N+](=O)[O-])cc1 | -0.57% |
| Cc1ccc(NNC(=O)c2c(F)cccc2Cl)cc1Cl | 14% |
| COc1ccc(Cn2c(-c3ccc(Cl)cc3)c[n+]3ccccc23)cc1 | 48.6% (active) |
| O=C(Cn1nc(Cc2cccnc2)c2ccccc2c1=O)NCC1COc2ccccc2O1 (stereo not drawn) | 14.3% |

| Compound | inhibition |
| --- | --- |
| O=C(c1ccco1)N1CCN(C(=O)c2cc(-c3ccccc3F)no2)CC1 | 26% |
| CCCCNC(=O)C(C)N(CCN(C)C)C(=O)CCCN1C(=O)NC(c2ccc(Cl)cc2)C(C(=O)OCc2ccccc2)=C1C (stereo not drawn) | 6.33% |
| COC(=O)C1CCN(C(=O)c2ccc3oc(Cc4ccc(Cl)cc4)nc3c2)CC1 | 14.5% |
| O=c1c2cc(-c3ccccc3)sc2nc2n1N=C(c1cccs1)CS2 | 20.5% |
| O=C(Cc1ccccn1)c1ccc(O)cc1O | 4.18% |
| Cc1c(C(=O)Nc2cccc(Cl)c2)cn2c(nc3ccccc32)c1C#N | 10.2% |
| Cc1ccc(S(=O)(=O)N(Cc2cccc([N+](=O)[O-])c2)C(=O)N2CCN(C)CC2)cc1 | 26.5% |
| COc1ccc(N(CC(=O)N/N=C/c2cccs2)S(=O)(=O)c2ccc(OC)c(OC)c2)cc1 | 11.7% |
| CC1CCN(S(=O)(=O)c2ccc3c(ccn3CC(=O)O)c2)CC1 | 6.77% |
| CN(C)CCN(C(=O)C1=COCCO1)c1nc2ccc(Cl)cc2s1 | 66.5% (active) |
| O=C1COc2ccc(C(=O)CSc3ccc(Br)cc3)cc2N1 | 14% |
| CCCCN=C1N/C(=C\c2ccco2)C(=O)N1c1ccccc1 | 28% |
| Cc1cc(SCc2c(F)cccc2Cl)nc(=O)[nH]1 | 6.52% |
| COc1ccc2nc(/N=C(\N)NC(=O)Nc3ccccc3)nc(C)c2c1 | 50% (active) |
| O=C(NN=Cc1ccc(N2CCOCC2)cc1)c1cc2ccccc2cc1O | 0.793% |
| Cc1cc(C)n(CCNCc2c(C(=O)N3C[C@@H](C)O[C@@H](C)C3)nc3ccc(Cl)cn23)n1 | 5.77% |
| Cc1cccc(NC(=O)c2ccc3ccccc3n2)n1 | 27.1% |
| Cc1ccc(NS(=O)(=O)c2c(C)[nH]c(=O)[nH]c2=O)cc1C | 0.26% |
| COc1ccccc1N1CCN(C(=O)c2cc(=O)c3cc(C)ccc3o2)CC1 | 36.5% |
| Cc1csc(NC(=O)C2=COCCO2)n1 | 6.44% |
| COc1cc(/C=C2/C(=O)ON=C2C)ccc1OCc1cccc(F)c1 | 9.41% |
